In PubChem BioAssay AID1347139 (National Center for Advancing Translational Sciences (NCATS), 2019):
Some of the results follow. Records with an inconclusive call do not appear. Active and inactive are the calls of the source. The call rests on the fitted dose curve; in most records, active means well fitted inhibition curve with a large enough effect; inconclusive means small, poorly fitted or top-dose-only effect; inactive means no such curve, though single readings can be large or run the other way.

experiment: qHTS of pediatric cancer cell lines to identify multiple opportunities for drug repurposing: Orthogonal 3D viability screen for TC32 cells; settings: TC32 3D spheroid viability, PI/Hoechst imaging, 72 h; series mostly up to 30.7 µM; activity change, negative = less viable: at the top concentration
Excerpt: Drug repurposing or repositioning has been offered as a strategy for drug development in oncology programs. This approach has special potential for childhood cancers and other rare or orphan diseases, where the expected return on new drug development has been a disincentive to pharmaceuticals. […] In this project we exploit the poly-pharmacology of drugs to discover new indications via phenotypic screening of a panel of 19 well-characterized cell lines derived from solid tumors seen in children and adolescents. The goal is to identify approved drugs with previously unrecognized anticancer properties that has the potential to reveal new mechanisms and biological processes involved in carcinogenesis or drug resistance. We employed a titration-based paradigm (quantitative high-throughput screening or qHTS), where all compounds were tested at multiple concentrations for their effect on cell viability. Concentration-response curves (CRCs) were derived directly from the primary screen, and both potency and efficacy values were used to identify compounds with robust bioactivity profiles. […] These two assays will be used to validate active compounds and assess the correlation of compound's potency in 2D vs 3D cultures on selected cell lines. Assay Submitter: Nathalia J. Martinez, National Center for Advancing Translational Sciences, National Institutes of Health, Rockville, MD, USA; email: natalia.martinez@nih.gov Shen, M et al. Quantitative high-throughput phenotypic screening of pediatric cancer cell lines identifies multiple opportunities for drug repurposing. Oncotarget 2017 Dec 19;9(4):4758-4772. PMID 29435139.
The cells were obtained from University of North Carolina (UNC), Pediatric Preclinical Testing Program (PPT), and Coriell Institute (CI). qHTS viability in 3D culture: Cells were assayed in phenol red-free growth media at a density of 1,000 cells/well, with the exception of Daoy, and SH-N-SH which were assayed at 1,500 cells/ well. Thirty muL of cells were dispensed into 384-well, ULA, round bottom plates (Corning) using a Multidrop dispenser. Plates were spun down at 1,000 rpm for 1 min and incubated at 37 degrees C, 5% CO2, under a humidified atmosphere for either 24 (Daoy) or 48 hours (all other cell lines) to allow spheroid formation. Ninety-two nanoliter of compounds and controls (neutral control DMSO or positive control bortezomib at final concentrations of 0.5 µM) were subsequently transferred via GNF Pintool. Plates were sealed using a breathable seal (Diversified Biotech, Dedham, MA) and incubated for 72 hours at 37 degrees C. Spheroid viability was first determined by high-content imaging using Hoechst 33342 and Propidium Iodide (PI, ThermoFisher Scientific), followed by addition of CellTiter-Glo 3D (Promega). Specifically, 3 µL/well of PBS containing a 1:500 dilution of both dyes was dispensed using Multidrop. Dyes were incubated for 1 hour before imaging using the Celigo Image Cytometer. Then, 20 µl of CellTiter-Glo 3D were added per well. Plates were incubated for 30 min at RT on a VWR microplate shaker (300 rpm) and analyzed for luminescence intensity using a ViewLux High-throughput CCD imager equipped with clear filters. Image analysis was done using the Celigo Tumorsphere 1+2+3 application software as previously described. […] The data were exported to Excel, and the average fluorescent intensities were used to calculate the ratio of PI over Hoechst, which was used to quantify viability. […]

Compound | Potency | activity change, negative = less viable
COC(=O)Nc1nc2ccc(Sc3ccccc3)cc2[nH]1 | 810 nM (active) | 
CC(NCc1ccc2c(c1)nc(NC(=O)c1ccc(-c3cn[nH]c3)s1)n2CC(C)(C)O)C(C)(C)C (stereo not given) | 1620 nM (active) | 
CC[C@H]1CN2CCc3cc(OC)c(OC)cc3[C@@H]2C[C@@H]1C[C@H]1NCCc2cc(OC)c(OC)cc21 | 323 nM (active) | 
CC[C@]1(O)C[C@@H]2CN(CCc3c([nH]c4ccccc34)[C@@](C(=O)OC)(c3cc4c(cc3OC)N(C)[C@H]3[C@@](O)(C(=O)OC)[C@H](OC(C)=O)[C@]5(CC)C=CCN6CC[C@]43[C@@H]65)C2)C1 | 32.3 nM (active) | 
C=C1C(=CC=C2CCC[C@]3(C)[C@@H]([C@H](C)C=C[C@H](C)C(C)C)CC[C@@H]23)C[C@@H](O)C[C@@H]1O |  | -17.7% (inactive)
